Screens from PubChem.
Only some compounds are listed: those with a hit (about 7.9% of all), similar ones and a draw of the others.
HCV inh = inhibitors of hepatitis C virus infection; Huh7.5.1 HCVcc-Cre infection, luciferase reporter, 44 h; AID 651820; Potency, µM (highest dose often 41.8 µM), usual class: inhibitors; 340,000 compounds, 3.4% hits; active = well fitted inhibition curve with a large enough effect; inconclusive = small, poorly fitted or top-dose-only effect, or another doubt; inactive = no such curve, though single readings can be large or run the other way
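1,000 cells/well; 4 h culture; + compound; + HCVcc-Cre (~0.5 moi); 44 h; luciferase substrate, RT 15 min; read 15 sec.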
MARV entry inh = Marburg virus entry inhibition; 300,000 compounds, 1.8% hits; Marburg virus pseudotyped entry inhibition, cell reporter; AID 540276; Potency, µM (series often up to 37.8 µM), actives largely listed as inhibitors; calls by dose curve; tested in HEK293 cells
FMDV inh = foot and mouth disease virus antiviral activity; FMDV antiviral cell-based qHTS; Potency, µM (doses to about 57.9 µM), most hits filed as inhibitors; 410,000 compounds, 1.2% hits; calls by dose curve; tested in HEK293T cells; also: read-out not given here; nearly all actives have a fitted effect of over 45% in size
LASV entry inh = blocks Lassa virus binding to or entry into cells | 300,000 compounds, 1.2% hits | Lassa virus pseudotype entry inhibition, cell reporter | Potency, µM (titrated, usually from 37.9 µM), actives largely listed as inhibitors; calls by dose curve; tested in HEK293 cells; also: nearly all actives have a fitted effect of over 50% in size
HCMV antiviral = blocks human cytomegalovirus replication. HFF cells, HCMV-luciferase reporter, 72 h; stronger effect = lower value. activity change, negative = inhibition, % at 57.5 µM. 410,000 compounds, 4.5% hits; in the data active = activity change below about -60%; inconclusive = no clear call, values can overlap the other calls; inactive = above about -39%
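Steps: HFFs plated, 16 h 37C; compounds added; HCMV-luciferase added to MOI 1 PFU/cell; 72 h 37C; OneGlo reagent, 5 min room temperature; luminescence read, normalized to controls.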
Numbers stand for hits; - = inactive; ? = inconclusive; . = no result given.

SMILES	HCV inh	MARV entry inh	FMDV inh	LASV entry inh	HCMV antiviral
Cc1cc(NC(=O)CCN2C(=O)C3C4C=CC(C4)C3C2=O)ccc1Br (stereo not given)	-	-	-	.	-68
CN(C)c1ccc(/C=C/C(=O)c2ccccc2O)cc1	-	?	-	-	-
Cc1ccccc1Nc1c(-c2ccccn2)nc2ccccn12	?	.	?	.	-98
O=C(O)c1ccc(N2C(=O)/C(=C/c3ccc(-c4ccc([N+](=O)[O-])cc4)o3)C=C2c2ccccc2)cc1	-	-	16µM	-	.
C=CCNc1nc(Cl)nc(Nc2cc(Cl)ccc2OC)n1	-	13µM	-	-	-
Cc1cccc(-c2nnc3n(CCc4ccccc4)c(=O)c4ccccc4n23)c1	.	?	?	-	-
CC(=S)/C=C1\Sc2ccccc2N1C	-	?	.	-	-
Cc1ccccc1OCCC(=O)OCC(=O)NNC(=O)c1cccs1	-	.	-	.	-
c1ccc(-n2cnc3cc(NCc4ccco4)ccc32)cc1	?	-	-	?	-86.3
C=CCOc1ccc(C[C@H](N)C(=O)NC[C@H]2O[C@@H](n3cc(C)c(=O)[nH]c3=O)C[C@@H]2O)cc1	.	.	-	.	-
Cc1noc(C)c1COc1ccccc1C(=O)N1CCN(S(=O)(=O)c2ccccc2Br)CC1	?	.	?	.	-86
Cc1ccc(CN2C3=NCCN3c3ccccc32)cc1	-	?	-	-	-
CCOC(=O)/C=C/[C@@H](CCc1ccccc1)NC(=O)C(F)(F)F	.	.	.	.	-
CCC(=O)N1CCc2cc(S(=O)(=O)NC(C(=O)NCc3ccc(OC)cc3)C(C)C)ccc21 (stereo not given)	.	-	?	-	-
C#CCCCON=C1C[C@@H](O)[C@H](O)[C@H]2[C@@H]3C(=O)N(C[C@@H]4CCCO4)C(=O)[C@@H]3CC[C@@H]12	.	-	.	.	.
O=[N+]([O-])c1cccnc1N/N=C/c1ccccc1O	?	?	-	?	-97
CN(Cc1cccc(Cl)c1Cl)c1ccc(S(=O)(=O)N2CCCCC2)cc1[N+](=O)[O-]	11µM	?	-	-	?
COc1ccccc1-c1csc(NC(=O)c2ccc(N3C(=O)CCC3=O)cc2)n1	-	.	18µM	.	-
Cc1cc(N2CCN(C)CC2)nc2ccc(NC(=O)Nc3ccccc3Cl)cc12	.	.	-	?	-100
COc1ccc(Cc2[nH]n3c(=O)cc(C(C)C)nc3c2-c2ccccc2)cc1	?	13µM	?	?	-73
CCCOc1ccc(C(=O)CCC(=O)OCC(=O)N(CC)c2c(N)n(Cc3ccccc3)c(=O)[nH]c2=O)cc1	-	.	-	.	-
Cc1ccc(CNc2ccc([N+](=O)[O-])cc2C(N)=O)cc1	?	.	-	.	-
Cc1c(Cl)cccc1NC(=O)Nc1ccc2snnc2c1	.	?	-	?	-104
CCOC(=O)N1CCc2c(sc3c2C(=O)NC(c2ccc(N(C)C)cc2)N3)C1 (stereo not given)	.	?	-	?	-
C=C1C(C)C2C(Cc3ccccc3)NC(=O)C23C(OC(C)=O)C=CC(C)(O)CC(C)CC=CC3C1O (stereo not given)	-	4µM	-	2.2µM	-
SMILES	HCV inh	MARV entry inh	FMDV inh	LASV entry inh	HCMV antiviral
Cc1ncc2c(c1CNS(=O)(=O)c1cccs1)CCN(C(=O)/C=C/c1cc(F)cc(F)c1)C2	.	.	-	.	.
O=C(CNC(=O)Cc1ccccc1)N=Nc1c(O)[nH]c2ccccc12	-	-	-	-	-
COC(=O)c1cccc(NC(=O)CSc2nc3cccnc3n2C)c1	14.1µM	?	15.8µM	-	?
O=S(=O)(/C=C/c1ccccc1)NC1CCCCCCC1	-	-	-	-	-
Cc1ccc(C(=O)N2CCN(c3ccc(Cl)cc3)CC2)cc1	-	-	-	-	-
CC(=O)c1cc2c(cc1NC(=O)C1CC1)OCO2	11.2µM	-	-	-	-
COc1ccc(OC)c(N(CC(=O)Nc2cccnc2)S(=O)(=O)c2ccc(C)cc2)c1	-	?	.	?	-
CCOC(=O)C1(CCc2ccccc2)CCN(Cc2cccc3cnccc23)CC1	10µM	?	?	?	?
O=[N+]([O-])c1ccc(O)c(/C=N/NC(=S)Nc2ccc(Cl)cc2Cl)c1	-	?	-	?	-
